# Screening results from PubChem BioAssay.
# Most compounds without a hit are left out; they make up all but 5.2% or so of the library.
# Vif inh: HIV Vif inhibition | 340,000 tested, 0.35% active | inhibition, % at 7.49 µM | HEK293T cells, Vif self-association by quenched fluorescence, imaging, 24 h; in the data active = inhibition above about 50%, passing the limit was not always enough
# NR3A LBD binder: modulators (binders) of human NR3A ligand-binding domain. NR3A LBD differential scanning fluorimetry, Tm shift; 0% = protein alone, 100% = glycine-bound protein. Tm shift relative to glycine control, % at 25 µM. 340,000 tested, 2.5% active. AID 1259313;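 active = melting temperature shift of at least 10% of the positive control shift, at one fixed dose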
# esBAF inh: blocks esBAF chromatin remodeling in mouse ES cells; Bmi1-luciferase knock-in reporter, 24 h; 100% = twice the neutral-well signal; 350,000 tested, 2% active; reporter increase, % at 12.5 µM; in the data active = activation above about 40%;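 also: 0% = median of the plate's neutral control wells and 100% = double that signal; a rise in the Bmi1 reporter signal indicates esBAF inhibition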
# SKN-1 block: blocks SKN-1 activity in C. elegans; AID 624304; inhibition, % at 21.8 µM; 360,000 tested, 0.49% active; C. elegans VP596 Pgst-4::GFP/RFP ratio, acrylamide-induced, 24 h;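 active = interference check ratio from 0.5 to 1.5 plus GFP to RFP signal ratio inhibition reaching or exceeding a fixed threshold, cut at about 30% in these data, passing the limit was not always enough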
# NadD inh: NadD (S. aureus) enzyme inhibition. purified NadD enzyme, colorimetric absorbance read-out. inhibition, % at 20 µM. 360,000 tested, 0.78% active; in the data active = inhibition above about 26%
# SMARCA2 act: SMARCA2 function activation, primary screen; MG213 cells, MMTV-luciferase reporter, dexamethasone, overnight; AID 652017; activation, % at 9.1 µM; 370,000 tested, 1% active; in the data active = activation above about 7.8%;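 also: 0% = vehicle wells and 100% = reference activator wells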
# NadD inh conf: confirmation of Staphylococcus aureus NadD inhibitors; shares compounds with NadD inh; purified S. aureus NadD, colorimetric enzyme assay; inhibition, % at 20 µM; 2,000 tested, 13% active; AID 624309; in the data active = inhibition mostly above about 42%, no sharp cut-off; inactive = mostly below about 42%
# The depositor's hits bear a star; · = not tested or not shown.
SMILES,Vif inh,NR3A LBD binder,esBAF inh,SKN-1 block,NadD inh,SMARCA2 act,NadD inh conf
O=C(O)[C@@H]1[C@@H](CO)[C@@H]2Cn3c(ccc(-c4ccccc4)c3=O)[C@@H]2N1Cc1ccccc1F,·,·,3,·,·,·,·
C/C(=N/OC(=O)c1ccc(C)cc1)c1cccs1,17,1,-2,-2,-6,3,·
Cc1ccc(Nc2nc3ccccc3nc2Nc2c(C)n(C)n(-c3ccccc3)c2=O)cc1,-2,-7,·,24,35*,-1,0
COc1ccc(-c2ccc3c(c2)S(=O)(=O)c2cccc(C(=O)N4CCN(c5c(Cl)cncc5Cl)CC4)c2C3=O)cc1OC,0,-2,2,5,44*,1,17
O=C(c1ccc(OCCN2CCCCC2)cc1)c1c(-c2ccc(O)cc2)sc2cc(O)ccc12,1,-6,-10,-3,33*,0,-3
O=C(O)CSCC(=O)Nc1ccc(-c2nc3ccccc3s2)cc1,2,1,·,-14,-3,2,·
C[C@@H]1CN([C@@H](C)CO)C(=O)c2cc(C#CC3CCCCC3)cnc2O[C@@H]1CN(C)S(=O)(=O)c1ccc(F)cc1,-8,·,7,10,75*,-5,33
O=C1N/C(=N\N=C\c2ccc3ncccc3c2)SC1Cc1ccc(SC(F)F)cc1 (stereo unspecified),1,6,13,9,33*,4,10
O=[N+]([O-])c1ccc(Cl)c(S(=O)(=O)Nc2cccc(-c3ccc(N4CCCC4)nn3)c2)c1,6,16*,·,9,63*,-1,52*
CCSc1ncc(/C=N/Nc2ccc(Cl)cc2)n1C,-2,-1,25,-9,0,6,·
O=C(COC(=O)/C=C/c1ccc(Br)o1)Nc1ccc2[nH]c(=O)[nH]c2c1,-12,·,-5,-3,29*,0,2
CCCCOc1ccc(-c2c(C#N)c(N)[nH]c(=S)c2C#N)cc1,-1,4,·,-8,31*,-4,29
Cc1ccc(F)c(C2C3C=CCC(c4cccc(-c5ccc(N(C)C)cc5)c4)C3C(=O)N2Cc2ccccc2)c1 (stereo unspecified),-4,-1,16,44*,43*,0,18
N#C/C(=C/c1ccc(F)cc1)c1nnc(NC(=O)c2ccccc2)s1,0,0,-5,14,36*,0,4
N#C/C(=C\Nc1ccc2cn[nH]c2c1)c1nc(-c2ccccc2)cs1,1,2,·,9,35*,-2,1
COc1ccc(CNC(=O)CSc2nnc3c(n2)[nH]c2ccc(F)cc23)cc1,-3,1,-4,-3,0,1,·
CC(=O)c1cccc(-c2csc(N3CCC(C(N)=O)CC3)n2)c1,0,3,-3,8,-5,2,·
Clc1ccc(-c2ccc(-c3nn4c(-c5ccco5)nnc4s3)o2)cc1,5,0,3,8,35*,-2,9
COc1ccc(-c2nc(-c3cccnc3)no2)cc1,-6,-1,·,22,5,2,·
Cc1ccc(C2CC(c3cccs3)=NN2C(=O)CSc2nc(=O)n3ccc(C)cc3n2)cc1 (stereo unspecified),4,·,26,2,38*,1,51*
C[C@@H]1CCCCO[C@@H](CN(C)Cc2ccc3c(c2)OCO3)[C@H](C)CN([C@@H](C)CO)C(=O)c2cc(N(C)C)ccc2O1,·,·,-15,·,·,·,·
Cc1nc(SCC(=O)c2cc3ccccc3oc2=O)c(C#N)c(-c2ccccc2)c1C(=O)Nc1ccccc1,3,0,·,23,28*,-3,-6
Cc1ccc(C)c(S(=O)(=O)N2CCC3(CC2)OCCN3S(=O)(=O)c2cccs2)c1,-15,0,-16,-1,-8,4,·
Cc1nc(NC(=O)COc2ccccc2)sc1C(=O)Nc1cccc(Cl)c1,-14,7,4,1,4,2,·
N=c1c(S(=O)(=O)c2ccc(Br)cc2)cc2c(=O)n3ccccc3nc2n1Cc1ccco1,10,-1,5,11,49*,-1,12
S=c1nc[nH]c2c1sc1nc(-c3ccccc3)c3c(c12)CCCC3,-4,12*,·,-1,40*,-2,-2
